# Test results taken from PubChem BioAssay (Tox21).
# Results filed as inconclusive are left out. Activity calls are given as the source filed them. Calls come from the whole dose curve; as a rule, active = well fitted inhibition curve with a large enough effect in the repeat runs; inconclusive = weak or mixed curves, or effect the other way; inactive = no such curve, though single readings can be large or run the other way.
# Target: Nuclear receptor subfamily 1 group I member 3 (Homo sapiens) (UniProt Q14994)
# Sequence (Q14994 whole entry, looked up): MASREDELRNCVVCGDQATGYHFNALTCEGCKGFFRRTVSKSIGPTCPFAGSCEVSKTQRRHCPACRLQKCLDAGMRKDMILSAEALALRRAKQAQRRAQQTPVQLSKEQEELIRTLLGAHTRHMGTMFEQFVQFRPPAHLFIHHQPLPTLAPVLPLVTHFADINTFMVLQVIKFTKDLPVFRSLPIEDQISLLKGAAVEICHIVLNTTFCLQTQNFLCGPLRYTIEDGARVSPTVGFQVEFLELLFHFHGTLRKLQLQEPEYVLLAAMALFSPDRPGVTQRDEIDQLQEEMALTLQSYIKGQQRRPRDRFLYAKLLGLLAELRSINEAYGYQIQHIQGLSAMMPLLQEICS
# Experiment: qHTS assay to identify small molecule antagonists of the constitutive androstane receptor (CAR) signaling pathway (AID 1224838);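 note: HepG2 cells stably expressing hCAR with CYP2B6 luciferase reporter stimulated by CITCO; nearly all actives have a fitted effect of over 40% in size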
# Details: HepG2-CYP2B6-hCAR luciferase, CITCO-stimulated, 24 h; series mostly up to 92.4 µM; activity, negative = inhibition: at the top concentration
# Excerpt: U.S. Tox21 Program National Center for Advancing Translational Sciences [NCATS] NIH Chemical Genomics Center [NCGC] U.S. Environmental Protection Agency [EPA] National Institutes of Environmental Health Sciences [NIEHS] National Toxicology Program [NTP] U.S. Food and Drug Administration [FDA] Tox21 Assay Overview: The constitutive androstane receptor (CAR) is a nuclear receptor which regulates multiple drug metabolizing enzymes (DMEs) and transporters. Activating CAR will generally increase the transcription and subsequent translation of CYP2B6 and CYP3A4. These two DMEs represent about 50% of the drug metabolizing potential in the body. When CAR is deactivated, the metabolizing potential in the body will decrease, subsequently increasing the toxicity in the body or lowering the therapeutic potential of a pro-drug. Recently, there have also been studies performed indicating CARs role in energy metabolism and cancer therapy. Therefore, inhibiting CARs activity could have a potential effect on diabetes and cancer. Identifying environmental toxins and compounds which modulate CAR, through the use of the Tox21 10K compound collection, will be an important step in determining the toxicity and potential therapeutic effects these factors will have on the human body.
# Tox21 Assay Protocol Summary: A double-stable (hCAR and CYP2B6-2.2kb) transfected cell line, derived from human hepatoma (HepG2) cells, was utilized for the duration of the quantitative high-throughput screens. The HepG2-CYP2B6-hCAR cells suspended in DMEM culture medium supplemented with 10% FBS, 5 ug/mL blasticidin, 0.5 mg/mL geneticin, 100 U/mL penicillin and 100 ug/mL streptomycin were dispensed at 2500 cells/4 uL/well in 1536-well white solid bottom plates using a Multidrop Combi. After the assay plates were incubated at 37 C/5% CO2 for 4 hrs, 23 nL of compounds at 15 concentrations (from 5-48 columns) or positive control (from 1 to 4 columns) were transferred to the assay plates using a Pintool station. One uL of CITCO, was added using a Flying Reagent Dispenser to generate a final concentration of 50 nM CITCO inside each well. After a 24 hr incubation period at 37 C/5% CO2, four uL of ONE-Glo reagent was added into the assay plates using a Flying Reagent Dispenser. After a 30 min incubation period at room temperature, the luminescence intensity in the assay plates was measured using a ViewLux plate reader.
# % is set by controls: 0 for no effect and ±100 for the full control effect; potency is the fitted concentration of half-maximal effect.
SMILES,Potency,"activity, negative = inhibition"
CN1CC[C@H](c2c(O)cc(O)c3c(=O)cc(-c4ccccc4Cl)oc23)[C@H](O)C1,0.596 µM (active),–
Cc1cc(F)ccc1-c1cc(N2CC[C@@H](O)[C@H]2CO)ncc1N(C)C(=O)C(C)(C)c1cc(C(F)(F)F)cc(C(F)(F)F)c1,–,-8.02% (inactive)
CCCCCN=C(N)N/N=C/c1c[nH]c2ccc(OC)cc12,16.8 µM (active),–
O[Si](c1ccccc1)(c1ccccc1)c1ccccc1,–,41.4% (inactive)
CC/C=C(\C)C=O,–,7.42% (inactive)
Oc1ccc(C2(c3ccc(O)c(C4CCCCC4)c3)CCCCC2)cc1C1CCCCC1,27.3 µM (active),–
CC(C)(C)c1cc(CCC(=O)OCCSCCOC(=O)CCc2cc(C(C)(C)C)c(O)c(C(C)(C)C)c2)cc(C(C)(C)C)c1O,–,-3.48% [at 42.5 µM] (inactive)
CC(CC(C)(C)C)CC(C)(C)CC(C)(C)C (stereo not given),–,-15.7% [at 42.5 µM] (inactive)
CC/C(=C(/c1ccc(O)cc1)c1ccc(OCCN(C)C)cc1)c1ccccc1,35.9 µM (active),–
CC(=O)Nc1ccc(N=Nc2cc(C)ccc2O)cc1,–,100% (inactive)
C=CC(C)(C)O,–,-4.08% (inactive)
CC(C)(c1ccc(Oc2ccc(N)cc2)cc1)c1ccc(Oc2ccc(N)cc2)cc1,–,63.5% (inactive)
O=c1[nH]cccc1O,–,29.6% (inactive)
CCCCCCCCCCCC(=O)Cl,–,24.4% (inactive)
Cc1cc(Br)ccc1NC(=O)CCl,68.6 µM (active),–
O=C1OC2(c3ccccc31)c1ccc(O)c(Br)c1Oc1c2ccc(O)c1Br,–,-8.18% (inactive)
O=C(O)C[C@H](O)C[C@H](O)/C=C/c1c(C2CC2)nc2ccccc2c1-c1ccc(F)cc1,–,-27.1% [at 19 µM] (inactive)
CCN(CC)c1ccc(C=O)c(O)c1,–,73.1% (inactive)
CCC1(C)C(=O)N(Cl)C(=O)N1Cl (stereo not given),–,3.34% (inactive)
CCCCCCCCSCc1cc(C)c(O)c(CSCCCCCCCC)c1,–,9.92% (inactive)

SMILES,Potency,"activity, negative = inhibition"
Cc1ccc2sc3cccc(C)c3c2c1,–,43.9% (inactive)
Oc1ccc(Cl)cc1C1CCCC1,–,21.9% (inactive)
CCOC(=O)[C@H](C)O,–,3.82% (inactive)
CCCC(C)C=O (stereo not given),–,-1.44% (inactive)
N#Cc1ccc(C/C(=N/NC(=O)Nc2ccc(OC(F)(F)F)cc2)c2cccc(C(F)(F)F)c2)cc1,–,69% (inactive)
Cc1cc(C)c(O)c(C(C)(C)C)c1,–,-4.58% (inactive)
CN1CCN(CCCN2c3ccccc3Sc3ccc(Cl)cc32)CC1,–,36.6% [at 42.5 µM] (inactive)
C=C1CC[C@H]2O[C@]2(C)CC[C@@H]2[C@@H]1CC2(C)C,–,-16.2% (inactive)
COCCC(=O)OC,–,-19.4% (inactive)
Nc1ccc(F)c([N+](=O)[O-])c1,–,43.5% (inactive)
CCC(C)(C)c1ccc(CC(C)CN2C[C@@H](C)O[C@@H](C)C2)cc1 (stereo not given in full),–,10.8% [at 42.5 µM] (inactive)
CCN(CC)c1ccc(C=O)cc1,–,39.3% (inactive)
c1ccc(-c2ccc(C(c3ccccc3)n3ccnc3)cc2)cc1 (stereo not given),–,78.6% [at 42.5 µM] (inactive)
c1ccc(-c2ccccc2-c2ccccc2)cc1,–,1.45% (inactive)
C/C(=N\[Si](C)(C)C)O[Si](C)(C)C,–,2.01% (inactive)
O=C1OCc2ccccc21,–,3.42% (inactive)
CC1=C(/C=C/C(C)=C/C=C/C(C)=C\C(=O)O)C(C)(C)CCC1,–,118% (inactive)
CCCCCCCCCCCCCCCCC(C(=O)O)C(O)(CC(=O)O)C(=O)O (stereo not given),–,26.7% [at 42.5 µM] (inactive)
Cc1ccc(S(=O)(=O)C(I)I)cc1,27.3 µM (active),–
CCOc1nc(F)cc2nc(S(=O)(=O)Nc3c(Cl)cccc3C(=O)OC)nn12,–,5.37% (inactive)
